Hits are enriched below; roughly 3.8% of the tested compounds scored in any of these assays.
ATXN2 expr inh = reduces ATXN2 reporter expression in HEK-293 cells | HEK-293 ATXN2-luciferase reporter, luminescence, 24 h | Potency, µM (highest dose often 57 µM), for inactives: at the top dose activity change, negative = inhibition, actives largely listed as inhibitors | actives 0.72% (n = 360,000) | AID 1745845; further: on the % scale 0 is the no-effect control and ±100 the full control effect; nearly all actives have a fitted effect of over 55% in size
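ATXN2-luciferase reporter cells (luciferase flanked by upstream and downstream ATXN2 gene portions) were treated 24 h at 37 °C with compounds at up to 57 uM. SteadyGlo luminescence gave expression; GF-AFC fluorescence gave viability.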
Nrf2 block = Nrf2 pathway inhibition; A549 ARE-Fluc reporter, luciferase luminescence, 18-24 h; Potency, µM (top dose mostly 46 µM), without a hit: at the top dose activity change, negative = inhibition, actives largely listed as inhibitors; actives 2.1% (n = 360,000); AID 504444; further: on the % scale 0 is the no-effect control and ±100 the full control effect; nearly all actives have a fitted effect of over 60% in size
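In this cell-based qHTS, ARE-driven firefly luciferase in A549 cells reports Nrf2 activity; the luminescent signal after BugLite lysis is the measured value, with a prior CellTiter-Fluor read for cell health.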
A549 tox = kills or reduces viability of A549 cells in Nrf2 counter-screen; A549 ARE-Fluc cells, CellTiter-Fluor viability, 18-24 h; Potency, µM (top dose mostly 46 µM), for inactives: top-dose activity change, negative = cytotoxicity, hits mostly inhibitors; actives 0.16% (n = 390,000); further: on the % scale 0 is the no-effect control and ±100 the full control effect
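Cytotoxicity counterscreen: CellTiter-Fluor fluorescence was measured in A549 ARE_Fluc cells after 18-24 h of compound exposure in a concentration series. The subsequent BugLite luminescent read reports ARE-luciferase activity.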
HepG2 viability = HepG2 cytotoxicity, counter-screen for TGF-b inhibitors | HepG2 CAGA-GFP viability, ATP luminescence, 18 h | actives 0.76% (n = 410,000) | Potency, µM (doses to about 46.1 µM), without a hit: at the top dose activity change, negative = cytotoxicity, usual class: cytotoxic
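HepG2 CAGA-GFP cells (1000/well, DMEM with 1% FBS) received compound, then TGF-beta at 500 pg/mL final, and were incubated 18 hours at 37 degrees C. Viability was read by CellTiter-Glo luminescence. Media-only wells were set as complete cell-killing and DMSO as no toxicity.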
S2 tox = cell viability loss in ATXN counter-screen; actives 0.49% (n = 400,000); S2 cells (HEK-293 line with an ATXN2-luciferase reporter) viability, CellTiter-Fluor protease fluorescence, 24 h; Potency, µM (top dose mostly 56.7 µM), hits mostly cytotoxic; further: nearly all actives have a fitted effect of over 40% in size
TGFb inhibitor = TGF-b pathway inhibition | HepG2 CAGA-GFP TGF-b/SMAD3 reporter, GFP fluorescence, 18 h; TGF-beta stimulated, 500 pg/mL final | Potency, µM (top dose mostly 46.1 µM), for inactives: at the top dose activity, negative = inhibition, actives largely listed as inhibitors | actives 1.2% (n = 410,000); further: on the % scale 0 is the no-effect control and ±100 the full control effect; nearly all actives have a fitted effect of over 65% in size
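TGF-beta reporter screen: HEPG2 CAGA-GFP, 1% FBS, 500 pg/mL TGF-beta final, 18 h; per-cell GFP summed per well; curves fitted and categorized by class.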
* hit, by the source's call; i = inactive; ? = inconclusive; . = no result given; ! = a repeat was not active; [ ] = remark or other dose. The call rests on the fitted dose curve; in most records, active means well fitted curve in the direction sought with a large enough effect; inconclusive means small, poorly fitted or top-dose-only effect, or another doubt; inactive means no such curve, though single readings can be large; an effect the other way counts as inactive or inconclusive. Potency means the concentration at half of the fitted maximal effect.

SMILES	ATXN2 expr inh	Nrf2 block	A549 tox	HepG2 viability	S2 tox	TGFb inhibitor
O=C(Nc1ccc(C(F)(F)F)cc1)c1ccc(NC(=O)C2CCCO2)cc1 (stereo unspecified)	?	21µM*	2%	16%	i	-19%
CC(=O)c1cccc(NC(=O)C2Cc3c(-c4cccc(F)c4)ccnc3O2)c1 (stereo unspecified)	-8%	.	.	6%	?	7%
Cc1ccc(OCc2ccc(C(=O)NN)o2)c([N+](=O)[O-])c1	.	14%	-2%	-78%	?	?
COc1ccc(-c2noc(-c3ccc(N4CCN(C)CC4)c([N+](=O)[O-])c3)n2)cc1OC	0%	9%	6%	11µM*	?	?
Cc1[nH]nc(-c2ccc(O)c(C)c2O)c1-c1cnn(-c2ccccc2)c1	?	.	?	-10%	?	7.1µM*
O=C(Nc1ccc(CN2CCOCC2)cc1)c1cc2ccccn2n1	22µM*	?	-10%	-31%	i	-11%
CC(=NNC(=S)N1CCN(c2ccccn2)CC1)c1nccs1	?	13µM*	-27%	1%	?	?
Cc1ccc(CC(=O)NC2CCSC2=O)cc1 (stereo unspecified)	.	-10%	6%	2%	i	-2%
O=[N+]([O-])c1c(NCCCO)cc(SCc2ccco2)c2nonc12	0%	-8%	-13%	-55%	.	11µM*
CCN(CCCNc1ncnc2nc[nH]c12)c1cccc(C)c1	-19%	?	8%	-22%	i	?
COCc1ccc(O)c2ncccc12	?	-20%	-12%	-77%	?	1.6µM*
CC1CN(C(=O)CCC(=O)NCc2cccs2)c2ccccc2O1 (stereo unspecified)	9%	?	0%	6%	i	23%
N#Cc1c(N2CCN(C(=O)c3ccco3)CC2)nc(-c2ccccc2)c2c1CCCC2	?	18µM*	?	-2%	?	?
CC(=O)c1ccc(NC(=O)c2ccc([N+](=O)[O-])o2)cc1	.	1%	-2%	16µM*	?	13µM*
C=CCC[C@@H](Cc1ccc(F)cc1)C(=O)OC[C@@H]1CCCN1C(=O)[C@@H](CC=C)CC(=O)N(CCO)Cc1ccccc1	?	?	?	13µM*	?	?
NC(Cc1ccc(F)cc1)c1csc(Nc2cc(Oc3ccccc3)ncn2)n1 (stereo unspecified)	?	.	.	13µM*	28µM*	?
CNc1ccc(Br)cc(C(=O)/C=C/c2ccc(Cl)cc2Cl)c1=O	?	?	21µM*	-26%	?	?
Cc1ccc2c(CC(=O)Nc3ccc(S(=O)(=O)N4CCCC(C)C4)cc3)coc2c1 (stereo unspecified)	?	21µM*	-8%	-10%	?	?
CCN1CCN(c2cc(C)c3cc(NC(=O)c4ccc(OC)c(OC)c4)ccc3n2)CC1	-8%	16µM*!	16µM*!	-31%	?	75%
COc1ccc(Cl)cc1NC(=O)c1c(-c2ccccc2)noc1C	-1%	12%	-6%	2%	i	2%
CCCCNC(=O)C1CCC(CNS(=O)(=O)c2ccc(Cl)cc2)CC1 (stereo unspecified)	5%	.	0%	-15%	i	-3%
CCCCCCCCN1C(=O)[C@H](CC(=O)NCCc2ccccc2OC)C[C@@]2(C(=O)OCC)CCCC=C12	?	.	.	.	22µM*	.
CC1=Nc2cc(C(=O)NCCCOC(C)C)ccc2Sc2ccccc21	-8%	7%	-9%	1%	i	-16%
Cc1ccc(NC(=O)Cc2n[nH]c(=O)c3ccccc23)cc1S(=O)(=O)N1CCCCCC1	-12%	10µM*	-18%	-21%	?	?
COc1ccc(C(=O)Nc2ccc(NC(=O)c3cccs3)cc2)cc1Cl	.	-12%	-1%	2%	?	0%
SMILES	ATXN2 expr inh	Nrf2 block	A549 tox	HepG2 viability	S2 tox	TGFb inhibitor
O=C(Nc1ccccc1)Nc1cc(Cl)cc(Cl)c1	?	?	?	-82%	?	16µM*
CCCCCCCC/C=C\CCCCCCCCN	0%	.	.	.	i	.
CCOc1ccc(OCC)c(NC(=O)c2cc(S(=O)(=O)N3CCc4ccccc43)cn2C)c1	.	-1%	5%	-27%	.	-6%
C/C(=N\NC(=O)c1ccccc1)c1ccccc1F	73%	?	8%	13%	i	20%
COc1cc(OC)cc(C(=O)N[C@H](C(=O)NCc2ccco2)C(C)C)c1	16%	2%	0%	-11%	i	5%
C#CCN(C[C@H]1[C@H](OC(=O)Nc2cccs2)[C@H](OC(=O)Nc2cccs2)C[C@H]2C(=O)N(c3ccccc3)C(=O)[C@@H]12)S(=O)(=O)c1ccc(C)cc1	3%	.	.	0%	i	-1%
O=C(NCCCCc1ccccc1)c1nn(-c2ccccc2)nc1CO	.	23µM*	-7%	-27%	.	0%
CCc1cc2c(CN3CCN(CCO)CC3)cc(=O)oc2cc1O	-5%	22%	?	-11%	.	-2%
CN1CCN(c2cc(N3CCN(C(=O)c4ccco4)CC3)c3c4c(onc24)-c2ccccc2C3=O)CC1	.	?	-8%	-52%	i	-8%
COc1ccccc1CNC(=O)CSc1ncc(S(=O)(=O)c2ccc(C)c(Cl)c2)c(=O)[nH]1	13%	.	5%	-5%	i	4%
Cc1ccc(OCc2cc(C(=O)NC3CCCCC3)no2)cn1	.	0%	0%	-15%	i	-13%
CCOc1ccc(NC2=C(OC)C(=O)c3ccccc3C2=O)cc1	-4%	-4%	-4%	-83%	?	11µM*
CN1CCC(=C2c3ccccc3CCc3cccnc32)CC1	-8%	.	.	.	i	.
O=C(Nc1cc(C(F)(F)F)cc(C(F)(F)F)c1)c1cc(Cl)ccc1O	0.86µM*	.	.	.	.	.
CCC(C)(C)c1ccc(OCCCC[n+]2ccc(C)cc2)c(C(C)(C)CC)c1	20µM*	13µM*	?	13µM*	?	16µM*
c1ccc(Nc2nc(NCC3CCCO3)c3ccccc3n2)cc1 (stereo unspecified)	-32%[11.3 µM]	18µM*	-25%	-18%	?	?
O=C(O)c1cccc(COc2ccc3c(c2)CCC3)c1	?	?	2%	-13%	i	-1%
Cc1ccc2nc(N)[nH]c(=O)c2c1Sc1ccncc1	13µM*	.	.	.	i	.
CN(C)c1ccc(/C=C/c2c[n+](C)cc3ccccc23)cc1	.	.	.	-25%	.	13µM*

High-throughput results: PubChem, National Center for Advancing Translational Sciences (NCATS)
